Screening data (PubChem)
Rows were chosen to be rich in hits. Some 8.8% of all compounds tested hit in one or more screens of this group.
HttQ103 aggreg = mutant huntingtin aggregation inhibition; PC12 HttQ103-GFP aggregates, Acumen cytometry, 40 h; Potency, µM (highest dose often 46.1 µM), hits mostly inhibitors; hit rate 1.1% among 220,000; also: nearly all actives have a fitted effect of over 60% in size
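Compounds (qHTS titration) were added to PC12 cells expressing an ecdysone-driven HTT exon 1 Q103–GFP fusion after induction with 100 nM tebufenozide. Aggregate formation was measured as GFP objects in cell lysates.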
HTT ATP protect = cytoprotection in Huntington HTT-Q103 PC12 cell model. PC12 HTT-Q103 induced, cytoprotection, ATP luminescence, 40 h. hit rate 0.14% among 230,000. Potency, µM (doses to about 56.4 µM), hits mostly activators; also: nearly all actives have a fitted effect of over 45% in size
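PC12 cells stably carrying ecdysone-inducible Htt exon 1 (Q103)–GFP were induced with 100 nM tebufenozide (final) alongside library compounds in a dose series. Cytoprotection was scored as retained ATP by ATPlite luminescence.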
HPGD inh = inhibitors of human 15-hydroxyprostaglandin dehydrogenase (HPGD). P15428. hit rate 4.3% among 150,000. Potency, µM, most hits filed as inhibitors. purified HPGD, NADH fluorescence kinetic, PGE2 substrate. AID 894; active = well fitted inhibition curve with a large enough effect, not every such curve was filed as active; inconclusive = small, poorly fitted or top-dose-only effect, or another doubt; inactive = no such curve, though single readings can be large or run the other way
Target sequence (P15428 whole entry, looked up): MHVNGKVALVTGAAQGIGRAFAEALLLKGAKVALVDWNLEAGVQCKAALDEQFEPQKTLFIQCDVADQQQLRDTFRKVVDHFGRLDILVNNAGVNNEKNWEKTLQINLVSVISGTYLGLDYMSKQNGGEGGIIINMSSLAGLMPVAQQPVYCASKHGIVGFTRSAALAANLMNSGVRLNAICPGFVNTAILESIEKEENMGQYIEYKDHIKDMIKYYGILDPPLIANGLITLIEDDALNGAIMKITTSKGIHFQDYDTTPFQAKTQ
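20 nM HPGD preincubated 15 min at room temperature with compound in 50 mM Tris-HCl pH 8, 0.01% Tween 20. Started with 1 mM NAD+ and 30 uM prostaglandin E2; NADH fluorescence (360/450 nm) read 5 times over 30-s intervals, last minus first.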
LMNA splice mod = modulators of lamin A splicing | HeLa LMNA splicing GFP/RFP minigene ratio, 48 h | Potency, µM (series often up to 46.1 µM), most hits filed as inhibitors | hit rate 0.01% among 200,000 | AID 1487; active = well fitted inhibition curve with a large enough effect in the signal ratio, with a control signal flat, not every such curve was filed as active; inconclusive = small, poorly fitted or top-dose-only effect, or effect the other way, or a change in a side signal; the % refers to the signal ratio
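S3 HeLa stable clones carrying a lamin A-EGFP splicing minigene plus DsRed2 were seeded at 600 cells/well in Opti-MEM with 2% FBS, pin-dosed and incubated 48 h at 37°C. Acumen cytometry (488 nm) gave the GFP/RFP total-intensity ratio.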
ALDH1A1 block = inhibitors of human aldehyde dehydrogenase 1A1 | P00352 | Potency, µM (doses to about 75.3 µM), hits mostly inhibitors | Purified ALDH1A1, NADH fluorescence, propionaldehyde substrate | hit rate 7.3% among 220,000; active = well fitted inhibition curve with a large enough effect, not every such curve was filed as active; inconclusive = small, poorly fitted or top-dose-only effect, or another doubt; inactive = no such curve, though single readings can be large or run the other way
Target sequence (P00352 whole entry, looked up): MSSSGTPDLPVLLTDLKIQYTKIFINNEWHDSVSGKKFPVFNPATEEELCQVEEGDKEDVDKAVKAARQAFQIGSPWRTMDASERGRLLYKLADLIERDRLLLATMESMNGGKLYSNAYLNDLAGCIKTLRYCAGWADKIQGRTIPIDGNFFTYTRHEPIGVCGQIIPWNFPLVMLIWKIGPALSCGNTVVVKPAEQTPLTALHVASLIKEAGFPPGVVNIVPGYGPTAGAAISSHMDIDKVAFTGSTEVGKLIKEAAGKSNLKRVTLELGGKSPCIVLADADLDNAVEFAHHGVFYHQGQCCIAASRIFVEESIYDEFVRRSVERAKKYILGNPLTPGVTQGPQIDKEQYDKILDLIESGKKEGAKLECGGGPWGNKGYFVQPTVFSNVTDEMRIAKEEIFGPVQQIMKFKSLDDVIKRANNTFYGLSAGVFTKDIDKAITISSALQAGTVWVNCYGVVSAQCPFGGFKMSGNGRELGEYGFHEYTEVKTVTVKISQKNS
A number is an active result; n = inactive; u = inconclusive; x = no result given; [ ] = another dose, or the depositor's remark. Unless noted, calls follow the shape of the dose curve; as a rule, active = well fitted curve in the direction sought with a large enough effect; inconclusive = small, poorly fitted or top-dose-only effect, or another doubt; inactive = no such curve, though single readings can be large; an effect the other way counts as inactive or inconclusive.

SMILES | HttQ103 aggreg | HTT ATP protect | HPGD inh | LMNA splice mod | ALDH1A1 block
COc1ccccc1NS(=O)(=O)c1ccc(O)c(NC(=S)NCC2CCCO2)c1 (stereo not given) | n[9.22 µM] | n[10 µM] | x | n | 5.62µM
Cc1ccc(S(=O)(=O)Nc2nc3ccc(S(C)(=O)=O)cc3s2)cc1 | n | n[10 µM] | 25µM | n | u
O=C(CCCc1nc2ccccc2s1)Nc1nccs1 | n | n[10 µM] | n | n | n
COc1ccc(/C=N/NC(=O)c2ccn[nH]2)cc1COc1ccc([N+](=O)[O-])c(C)c1 | n[9.22 µM] | n[10 µM] | x | x | u
Cc1ccsc1/C=N/NC(=O)c1cccnc1 | n[9.22 µM] | n[10 µM] | x | x | x
C/C(=N\NC(=O)COc1ccc([N+](=O)[O-])cc1)C(C)(C)C | n | n | n | n | 20µM
Cc1nn(C(C)(C)C)c(N)c1-c1ccccc1 | n | x | 28µM | n | n
C=CCOc1ccc(CNc2nccs2)cc1OCC | n | n[10 µM] | n | n | u
COc1ccc(NC(=O)COCc2cc(-c3ccc4c(c3)OCO4)on2)cc1 | x | x | x | n | x
CC(/C=N/n1c(-c2ccco2)n[nH]c1=S)=C\c1ccccc1 | n | n[10 µM] | 2.5µM | n | n
O=C(NC[C@H]1CCCCN1)c1cc(OCC(F)(F)F)ccc1OCC(F)(F)F | x | n | n | x | n
COc1ccc(Cn2ccc3nc(C)c(C(=O)Nc4ccc(OC)c(OC)c4)cc3c2=O)cc1 | x | x | x | n | x
ICCc1ccccc1 | x | n | 10µM | x | 3.55µM
O=C(CN1C(=O)CCC1=O)Nc1nc(-c2ccc(Oc3ccccc3)cc2)cs1 | n | n[10 µM] | 18µM | n | n
COc1ccc(OC)c(CNC(=O)CN2N=C(c3ccc(Cl)cc3)CCC2=O)c1 | x | x | x | n | x
CCCCC/C=C\C/C=C\C/C=C\C/C=C\CCCCCC(=O)NCCCC(=O)O | x | n | n | x | n
CCOc1ccc(C(C)=O)cc1COC(=O)c1cccnc1SC | n | n[10 µM] | x | u | 25.1µM
COCCNc1nnc(SCC(=O)NNC(=O)c2ccccc2)s1 | n | n | x | x | n
COc1ccc2c(c1)Cc1sc(NC(=O)c3ccco3)nc1-2 | n | n | n | n | u
Cc1ccc(NC(=O)NCc2ccc3c(c2)OCO3)cc1 | n | n | n | n | n
Cc1nc2cc(NC(=O)COc3ccc(C#N)cc3)ccc2n1-c1ccccc1 | n | n | n | u | 11.2µM
CCOC(=O)C1=C(C)NC(=S)N(C=O)C1c1ccccc1 (stereo not given) | n | n[10 µM] | x | n | 2µM
O=C(CC1CCCCC1)NCc1cn2ccsc2n1 | n | n | 22µM | n | n
CCC(=O)OCC(=O)c1cc(C)n(-c2ccc(Br)cc2)c1C | n | n | x | n | n
Cc1ccc(-n2cc(CN3CCN(c4ccccn4)CC3)c(-c3ccc(F)cc3)n2)cc1 | n | n | x | x | n
SMILES | HttQ103 aggreg | HTT ATP protect | HPGD inh | LMNA splice mod | ALDH1A1 block
COCCNC(=O)CSCc1c(F)cccc1Cl | n | n[0.074 µM] | 22µM | n | n
c1ccc(Cc2nnc(-c3ccccc3)o2)cc1 | n | n | 7.9µM | n | n
Nc1c(-c2ccccc2)cnn1-c1cccc(C(F)(F)F)c1 | n | n[10 µM] | 10µM | n | n
O=c1c([N+](=O)[O-])c(NCCN2CCCCCC2)c2ccccc2n1-c1ccccc1 | n | n[10 µM] | n | n | 3.98µM
CCOC(=O)CCN1C(=O)[C@H]2[C@H]3[C@H](O)[C@H](O)C/C(=N/NC(=O)OCc4ccccc4)[C@H]3CC[C@@H]2C1=O | x | n[10 µM] | x | x | n[13.5 µM]
O=C(c1ccc(S(=O)(=O)N2CCCCC2)cc1)N1CCN(CCN2C(=O)c3cccc4cccc(c34)C2=O)CC1 | n | n | x | u | 0.63µM
CCn1c(SCC(=O)Nc2ccc3c(c2)OCO3)nc2c(c1=O)SC(C)C2 (stereo not given) | n | n | n | n | u
Cc1ccc(S(=O)(=O)N(C(=O)c2ccncc2)c2ccc(OC(=O)c3ccncc3)cc2)c(C)c1 | n | n[10 µM] | 28µM | n | n
O=C1C=C(c2cccs2)C[C@H](c2ccccc2)[C@H]1n1nnc([N+](=O)[O-])n1 | n | n[10 µM] | n | u | 7.94µM
COc1ccc(C2=NN(CN3C(=O)C(=O)c4ccccc43)C(c3ccc(OC)cc3)C2)cc1 (stereo not given) | n | x | n | u | 0.11µM
CCOc1ccc(OCC)c(Nc2cc(C)nc3ncnn23)c1 | n | n | 4.5µM | n | n
CCc1c(C)sc(NC(=O)c2cc(CC(C)C)on2)c1C#N | n | n | n | n | u
CCCC(C)NC(=O)c1ccc(-c2ccccc2)cc1 (stereo not given) | n | n | x | x | n
CCOc1cc(NC(=O)CCl)c(OCC)cc1NC(=O)CCl | n[9.22 µM] | n[10 µM] | x | x | x
CC1=NOC(=O)/C1=C\c1ccc(-c2ccc(Br)cc2C(=O)O)o1 | n | n | x | x | u
COc1ccccc1N1CCN(C(=O)c2cnn(-c3cccc(Cl)c3)c2C2CCN(C(=O)OC(C)(C)C)CC2)CC1 | x | x | x | n | x
Fc1ccc(-c2cc(-c3nnc4n3CCCCC4)c3ccccc3n2)cc1 | u | n[10 µM] | n | n | n
COc1ccc(CNC(=O)CCCc2cn(C)c3ccccc23)c(OC)c1 | x | x | x | n | x
CC1(C)CC(=O)C(N=Nc2ccc(Cl)cc2)=C(O)C1 | n | n[10 µM] | n | n | u
O=C(NCCCCCNC(=O)c1ccco1)c1ccco1 | n | n | n | n | 28µM
O=C(CSc1nc2[nH]ncc2c(=O)n1-c1ccccc1)c1ccc2c(c1)OCCO2 | n | n | n | u | 0.32µM
Cc1ccc(NC(=S)N/N=C/c2ccc([N+](=O)[O-])s2)cc1 | n | x | u | u | 11µM
CC(=C\C(=O)O)/C(=C/c1ccc(C)o1)C(=O)O | u | x | n | n | 22µM
COc1ccc(S(=O)(=O)N2CCCCC2)cc1NC(=O)c1ccc([N+](=O)[O-])o1 | n | n | x | u | 3.16µM
CCn1c(Cc2ccccc2)nnc1SCC(=O)Nc1ccccc1N1CCOCC1 | u | n[10 µM] | n | u | 8.91µM
SMILES | HttQ103 aggreg | HTT ATP protect | HPGD inh | LMNA splice mod | ALDH1A1 block
CC(=O)c1ccc2c(c1)C1C=CCC1C(c1ccc(S(=O)(=O)N3CCOCC3)cc1)N2 (stereo not given) | n | n[10 µM] | n | u | 25µM
COC(=O)c1ccc(CNC(=O)COC(=O)CCC2CCCC2)cc1 | n | n[10 µM] | n | n | n
COc1ccc(C(=O)NCCSCc2ccccc2C)cc1 | n | n | n | n | u
C/C=N\NC(=O)COc1cc(C)ccc1C | x | x | x | n | n
Cc1cc[n+](-c2[nH]c(=O)sc2/C=N/N=C(\[O-])c2ccccc2)cc1 | n[9.22 µM] | n[10 µM] | x | x | 12.6µM
O=C1c2ccccc2C(=O)N1CSc1nnc(Nc2ccccc2F)s1 | n | n[10 µM] | n | n | 7.08µM
COc1ccc(N2CC(NC(=O)c3cccs3)CC2=O)cc1OC (stereo not given) | x | x | x | n | x
COc1ccc(-n2sc3c(c2=S)-c2cc(OC)ccc2NC3(C)C)cc1 | u | n[10 µM] | n | u | 32µM
